Assay outcomes as filed in PubChem.
Hits are enriched below; roughly 2.7% of the tested compounds scored in any of these assays.
IP6K1 inh = blocks human inositol hexakisphosphate kinase 1 | Q92551 | 140,000 compounds, 0.81% hits | AID 1645851 | activity change, % (series mostly up to about 58 µM) | IP6K1 kinase, ADP-Glo luminescence, 2 h; active compounds read low; in the data active means activity change below about -25%; further: on the % scale 0 is the no-effect control and ±100 the full control effect
Target sequence (Q92551 whole entry, looked up): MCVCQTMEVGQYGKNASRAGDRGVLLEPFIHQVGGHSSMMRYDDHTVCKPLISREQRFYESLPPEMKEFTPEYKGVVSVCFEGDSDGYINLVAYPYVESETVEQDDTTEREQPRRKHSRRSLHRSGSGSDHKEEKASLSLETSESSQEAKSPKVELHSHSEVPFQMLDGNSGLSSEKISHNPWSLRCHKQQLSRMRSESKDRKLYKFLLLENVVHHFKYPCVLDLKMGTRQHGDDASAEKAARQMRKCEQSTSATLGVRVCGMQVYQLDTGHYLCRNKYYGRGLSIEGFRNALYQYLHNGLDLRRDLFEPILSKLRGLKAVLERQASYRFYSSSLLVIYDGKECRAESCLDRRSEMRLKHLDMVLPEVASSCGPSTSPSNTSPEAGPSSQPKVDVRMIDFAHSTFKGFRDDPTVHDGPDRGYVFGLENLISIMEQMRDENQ
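ADP-Glo luminescence measures ADP made by human IP6K1 during a 2 h RT reaction with ATP/IP6 (mix at 1.3 mM/130 uM); top library doses 57.5 and 19.1 uM final.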
KDM5B inh = KDM5B demethylase inhibition. Potency, µM (titrated, usually from 57.7 µM), actives largely listed as inhibitors. 220,000 compounds, 2.6% hits. KDM5B demethylase, FDH-coupled NADH fluorescence (FDH is formaldehyde dehydrogenase). AID 1347165. Q9UGL1; active means well fitted inhibition curve with a large enough effect; inconclusive means small, poorly fitted or top-dose-only effect; inactive means no such curve, though single readings can be large or run the other way; further: potency means the concentration at half of the fitted maximal effect; 0% is about no effect; nearly all actives have a fitted effect of over 70% in size
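KDM5BΔAP (200 nM final) in 50 mM HEPES pH 7.5, 0.01% Tween-20 was preincubated 10 min at RT with compound over a concentration range. Substrate mix (H3K4me3 12.5 µM, α-KG 25 µM, Fe²⁺, ascorbate, NAD⁺, FDH) was added, and NADH fluorescence change over 30 min gave dose-response curves.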
An asterisk follows results filed as active; i = inactive; ? = inconclusive; / = no result shown; ! = a repeat was not active.

SMILES | IP6K1 inh | KDM5B inh
COc1ccc(OCC(O)CN2CCC(=O)N(Cc3ccco3)Cc3sccc32)cc1 (stereo unspecified) | -12.4 | /
Cc1ccc(CC(=O)N(C)Cc2ccsc2)cc1 | / | i
C#CCNC(=O)C1CCCN1Cc1ccc(-c2cc(C)cc(C)c2)cc1 (stereo unspecified) | -6.2 | /
Cc1cccc(OCC(=O)N2CCCN(c3cc(-c4ccc(Cl)cc4)[nH]n3)CC2)c1 | 9.0 | 14.1µM*
N#CC1CCN(C(=O)C2CCCN(c3nc4ncccc4o3)C2)CC1 (stereo unspecified) | 10.5 | 31.6µM*
O=C(c1cc(Br)cn2ccnc12)N1CCOCC1 | 10.9 | 28.2µM*!
O=C(NCCc1ccc(F)cc1)C1CCN(Cc2ccccc2-c2ccccc2F)CC1 | 12.1 | /
COc1ccc(-c2ccnc3c(-c4ccc(F)cc4)c(C)nn23)cc1OC | -4.2 | i
O=[S+]([O-])(c1ccccc1)N1CC2(CCCN2Cc2cccnc2)Cc2ccccc21 (stereo unspecified) | -5.3 | ?
COc1ccc(CN2C[C@H](O)C[C@H]2c2nc(-c3cccc(C)c3)no2)c2ccccc12 | -13.2 | 22.4µM*
COCC1CN(Cc2cccc(C(F)(F)F)c2)CC12CCNCC2 (stereo unspecified) | 3.0 | ?
O=C(CCc1ccc(-c2ccc(Cl)cc2)[nH]1)N[C@@H]1C[C@@H]2OCC[C@@H]21 | 1.0 | 31.6µM*
Cc1ccc(S(=O)(=O)/C(C#N)=C\c2ccc(F)cc2)cc1 | / | i
CN1c2ncccc2CN(Cc2ccccc2O)CC[C@H]1CO | -15.9 | ?
COc1cc(-c2cn(C)c(=O)n3cc(COc4ccnn4C)nc23)ccn1 | -0.3 | 35.5µM*
COCC(=O)Nc1ccc(-c2noc([C@@H]3CCCN3Cc3ccc(F)cc3)n2)cn1 | 6.7 | i
Cc1ccc(-c2ccc3nnc(CNC(=O)c4ccco4)n3n2)cc1C | -10.8 | 22.4µM*
CN1CCC2(C1)CN(Cc1ccccc1)c1ccc(C(=O)Nc3ccc(F)cc3)cc12 (stereo unspecified) | -6.2 | ?
Cn1cncc1CNC(=O)c1cc(-c2ccc(F)cc2)cc2ncn(C)c12 | -5.3 | 28.2µM*
COc1ccc(-c2ccc3c(n2)CN(Cc2ccc(F)cc2)C(=O)CO3)cc1 | -2.8 | 22.4µM*
CCOc1ccccc1C(=O)NC1CCN(c2cc(-c3ccc(OC)cc3)[nH]n2)CC1 | 22.1 | i
Cc1oc(-c2ccccc2)nc1C(=O)Nc1ccc(F)cc1 | / | i
CCOC(=O)c1cnc(Nc2ccccc2C)c2ccccc12 | / | i
Cc1cc2cc(-c3c(C)noc3C)nc(-c3ccccc3)c2o1 | 2.5 | ?
CC(C)c1ccc([S+](=O)([O-])c2nnn3c2nc(NCc2ccncc2)c2ccccc23)cc1 | -1.7 | 79.4µM*
SMILES | IP6K1 inh | KDM5B inh
Cc1cc(C)cc(-n2ccn(CC(=O)Nc3ccc(Br)cc3)c(=O)c2=O)c1 | / | i
Cc1nnc(-c2cc(Nc3cccc(N(C)C)c3)ccn2)n1Cc1ccccc1 | 0.5 | 31.6µM*
Cc1ccc(/C=N\NC(=O)c2ccc(C)cc2)cc1 | / | i
Cc1cn2nc(C(=O)NCc3ccccc3C)cc2c(N(C)Cc2ccccc2)n1 | 15.3 | 14.1µM*
Cc1ccc(-c2c(C)nn3c2NC(=O)CCC3=O)cc1S(=O)(=O)NCc1ccco1 | / | i
Cc1cccc(-c2ccccc2C=O)c1 | 0.7 | i
COc1ccc2c(c1)c(CN1CCOCCNC(=O)CC1)cn2C(C)C | 10.5 | 20µM*
CCn1nc(C)c(-c2cc(C(=O)NCC3Cn4cccc4CN3C)no2)c1C (stereo unspecified) | -10.2 | ?
CN(Cc1ccccc1)C(=O)CCNc1c(-c2cccc(F)c2)nc2cnccn12 | 21.9 | 25.1µM*
O=[S+]([O-])(NC1CCN(Cc2ccc(-c3ccsc3)cc2)C1)c1cccc(C(F)(F)F)c1 (stereo unspecified) | 1.5 | /
CC(C)(C)c1nnc([C@H]2CCN(Cc3cnc4ccccc4c3)C2)o1 | -0.5 | 35.5µM*
COc1cc(NC(=O)Cn2cnc3c(sc4ncccc43)c2=O)cc(OC)c1OC | / | i
FC(F)(F)C1CN(c2cc(N3CCOCC3)ncn2)CCO1 (stereo unspecified) | 12.0 | i
COc1ccc(CC(=O)Nc2ccc3ncnc(N4CCCC4)c3c2)c(Cl)c1 | 2.3 | ?
O=C(NCc1ccc(-c2cnc3c(Oc4ccccc4)nccn23)cc1)c1cccc(O)c1 | -10.8 | ?
COCc1cc(=O)n(CC(=O)Nc2cccc(Br)c2)c(N2CCOCC2)n1 | 33.8 | 28.2µM*
O=C1NCCCCCN(Cc2ccc(F)cc2F)[C@H]2CCC[C@@H]12 | 7.4 | ?
CN(Cc1ccc(CN2CCCC(O)(CO)C2)o1)S(C)(=O)=O (stereo unspecified) | 4.1 | i
CC(C)C[C@H](CO)NC(=O)C[C@@H]1c2nc(-c3cccnc3)sc2C[C@@H]2[C@](C)(CO)[C@H](O)CC[C@]21C | -11.9 | 31.6µM*
